The campaign covered roughly 2,400 compounds. About 2,200 (92%) were called active. So high a share suggests a set chosen from earlier hits. The list shows a part of the results. Unmarked numbers belong to inactive results.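 The calls were made as follows: active = mean inhibition over triplicate runs exceeds the cutoff derived for the earlier primary screen (cut at about 25% in these data); inactive = the rest.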
What follows are compounds tested against Platelet-activating factor acetylhydrolase IB subunit alpha2 (Homo sapiens) (UniProt P68402) (assay: inhibition of human PAFAH1B2 catalytic subunit – biochemical, fluorescence polarization, FP-rhodamine probe, triplicate, confirmation (AID 493034;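 also: 0% = enzyme with DMSO and 100% = wells lacking PAFAH1B2 protein; inhibitors lower polarization by leaving the probe unbound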)). Conditions: recombinant PAFAH1B2, FP-rhodamine probe fluorescence polarization; at 3.39 µM; active compounds read high.
Platelet-activating factor acetylhydrolase IB subunit alpha2 (Homo sapiens), sequence (P68402 whole entry, looked up): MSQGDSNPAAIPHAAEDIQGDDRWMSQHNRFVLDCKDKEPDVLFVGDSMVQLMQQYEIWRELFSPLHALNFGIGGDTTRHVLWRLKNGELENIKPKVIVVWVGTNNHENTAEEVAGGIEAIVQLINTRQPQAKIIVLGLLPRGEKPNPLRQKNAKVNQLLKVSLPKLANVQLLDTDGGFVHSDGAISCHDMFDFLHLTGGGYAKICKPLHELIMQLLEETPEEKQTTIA

Row | Compound | inhibition
1 | ONC(=Nc1ccc(Cl)cc1)c1ccccc1 | 23.1%
2 | CC1CCCC(NC(=O)c2cccc(S(=O)(=O)NCc3ccccc3)c2)C1C (centres undefined) | 18.3%
3 | O=C1OC[C@@H]2CCCN2C(=O)[C@@H](CC(=O)N(CCO)Cc2ccccc2)C/C=C\C[C@H]1Cc1ccc(F)cc1 | 29.1% (active)
4 | COc1ccccc1N1CCN(S(=O)(=O)c2ccc(Cl)cc2)CC1 | 24.1%
5 | Cc1cccc(OCC(=O)NCC(=O)N/N=C/c2cc(Br)cc(Br)c2O)c1 | 19.1%
6 | O=C(NNC(=O)C1CCN(S(=O)(=O)c2ccc(Cl)cc2)CC1)c1ccccc1 | 24%
7 | O=c1[nH]c(CSc2nc3ccccc3s2)nc2ccccc12 | 16.8%
8 | O=C(NCc1ccccc1)C12CC3CC(CC(Br)(C3)C1)C2 | 27.1% (active)
9 | C=C(C)C(COc1c2occc2cc2ccc(=O)oc12)OC(C)(C)C(O)COc1c2occc2cc2ccc(=O)oc12 (centres undefined) | 67.4% (active)
10 | CC(C(=O)O)N1C(=O)C2C3CC(C2C1=O)C1C(c2ccccc2)c2sc(=O)[nH]c2SC31 (centres undefined) | 43.1% (active)
11 | Cc1ccc(S(=O)(=O)n2cc(CO)c3ccccc32)cc1 | 40% (active)
12 | CC12CC3CC(C)(C1)CC(C(=O)N1CCN(C(=O)c4ccco4)CC1)(C3)C2 | 16.1%
13 | C[C@@H]1COC(=O)[C@H](Cc2ccc(F)cc2)C/C=C\C[C@@H](CC(=O)NCCO)C(=O)N1 | 22.3%
14 | N#C/C(=C\c1cc2c(cc1Br)OCO2)c1ccc(C(=O)O)cc1 | 23.6%
15 | CCc1ccc([C@@H]2CC=C(C(=O)O)[C@H](c3ccc(C(C)(C)C)cc3)N2S(=O)(=O)c2ccc(C)cc2)cc1 | 97.5% (active)
16 | Cc1ccc(S(=O)(=O)N2[C@@H](c3ccc(Br)cc3)C(C(=O)O)=CC[C@H]2c2ccc(Cl)c(Cl)c2)cc1 | 85.2% (active)
17 | O=C(O)c1[nH]c2ccccc2c1C(c1c(F)cccc1Cl)c1c(C(=O)O)[nH]c2ccccc12 | 33.3% (active)
18 | O=C(O)CN1C(=O)C2C3CC(C2C1=O)C1C(c2ccc(Cl)cc2)c2sc(=O)[nH]c2SC31 (centres undefined) | 37.1% (active)
19 | CC1CCN(S(=O)(=O)c2ccc(N=NC3=C(O)CC(C)(C)CC3=O)cc2)CC1 | 49.4% (active)
20 | O=C1NC[C@@H](c2ccccc2)OC(=O)[C@@H](Cc2ccc(F)cc2)CC/C=C/C[C@H]1CC(=O)N(CCO)Cc1ccccc1 | 57.9% (active)
21 | Cn1cnc2cc(NCc3ccc(Cl)cc3)ccc21 | 35.2% (active)
22 | Cn1c(=O)oc2cc(S(=O)(=O)NCCC(=O)NCCc3ccc(Cl)cc3)ccc21 | 19.6%
23 | COc1ccccc1NC(=O)C(=O)NNS(=O)(=O)c1ccc2ccccc2c1 | 23.4%
24 | CCCCCCCCCCCCCC(=O)O | 22.4%

Row | Compound | inhibition
25 | O=[N+]([O-])c1cc(-c2csc(NCCc3nc4cc(C(F)(F)F)ccc4n3CCCO)n2)ccc1Cl | 14.9%
26 | CCCCCCCCCCCC(=O)O | 21.5%
27 | CCOCCCNC(=O)Cc1c(C(=O)O)[nH]c2ccc(Cl)cc12 | 26.3% (active)
28 | O=C1N[C@@H](Cc2ccccc2)COC(=O)[C@@H](Cc2ccc(F)cc2)C/C=C\C[C@@H]1CC(=O)N(CCO)Cc1ccccc1 | 37.2% (active)
29 | CC(=O)C[C@@H](O)CC(=O)[C@H]1OC(=O)CCCCCCCCc2ccccc21 | 43.6% (active)
30 | O=[N+]([O-])c1ccc(S(=O)(=O)NNC(=S)NCCc2ccccc2)cc1 | 38.5% (active)
31 | Cc1nn(-c2ccccc2)c(Cl)c1CN(C(=O)CCl)c1ccc(Cl)cc1 | 21.7%
32 | CC(C)(C)c1ccc(S(=O)(=O)/N=C2\C=C(NS(=O)(=O)c3ccccc3)C(=O)c3ccccc32)cc1 | 11.4%
33 | Cc1c(N=C2C=C(Br)C(=O)C(Br)=C2)c(=O)n(-c2ccccc2)n1C | 20.8%
34 | OC(c1ccc(F)cc1)(C1CCCCC1)C(CN1CCOCC1)c1ccccc1 (centres undefined) | 23.5%
35 | O=C(O)c1[nH]c2ccc(Cl)cc2c1CCN1C(=O)c2ccccc2C1=O | 79.2% (active)
36 | O=C(O)CC/C(=C\c1ccc(N2CCOCC2)c([N+](=O)[O-])c1)c1nc2ccccc2s1 | 91.2% (active)
37 | Cn1c(COc2ccc(Cl)cc2)nnc1SCc1ncc(-c2ccccc2)o1 | 22.4%
38 | CN1CCN(S(=O)(=O)c2ccc(Sc3nnnn3-c3ccccc3)c([N+](=O)[O-])c2)CC1 | 41.1% (active)
39 | CC(=O)c1sc(NC(=O)C2(F)C(F)(F)C(F)(F)C(F)(F)C(F)(F)C2(F)F)nc1C | 28.6% (active)
40 | CCn1cnc2cc(NCc3ccc(Cl)cc3)ccc21 | 20.5%
41 | O=C(CC1CC2CCC1C2)Nc1nc(-c2ccccn2)cs1 (centres undefined) | 45.4% (active)
42 | O=C(O)CCc1ccc(-c2ccc(Br)cc2)n1-c1ccc(O)cc1 | 31.6% (active)
43 | N#Cc1c(-c2ccccc2)nc(SCc2ccc(Cl)cc2)[nH]c1=O | 40% (active)
44 | CCC(C)c1c(N)n(S(=O)(=O)c2ccc(C)cc2)oc1=O (centres undefined) | 23.5%
45 | Cc1ccc(S(=O)(=O)Nc2cc(C)c(O)c(S(=O)(=O)c3ccc(C)cc3)c2)cc1 | 28.9% (active)
46 | O=[N+]([O-])c1cc(-c2cnc3ccccc3n2)ccc1Oc1ccc(Br)cc1 | 51.6% (active)
47 | Clc1ccc(COc2cccc(CNCc3ccncc3)c2)cc1 | 19.2%
48 | O=C(O)CN1C(=O)/C(=C\c2cccc(OCc3ccc(Cl)cc3)c2)SC1=S | 68.2% (active)

Row | Compound | inhibition
49 | CC1CCN(S(=O)(=O)c2ccc(NC(=O)CN3CCCCCC3)cc2)CC1 | 20.4%
50 | O=C(O)CNC(=O)C12CC3CC(CC(Cl)(C3)C1)C2 | 22.2%
51 | CCOC(=O)c1sc(N(Cc2ccccc2)C(=O)COC(=O)c2ccccc2O)nc1C | 1.5%
52 | CC(NC(=O)CN1C(=O)NC(Cc2ccccc2)(Cc2ccccc2)C1=O)C12CC3CC(CC(C3)C1)C2 (centres undefined) | 71.1% (active)
53 | COC(=O)c1sc(-c2ccc(Cl)cc2)cc1NC(=O)COCC(=O)O | 11.5%
54 | CCN(c1ccccc1)S(=O)(=O)c1cc(C(=O)O)ccc1C | 45.1% (active)
55 | CC(=O)NN1C(=O)/C(=C/c2ccc(C(C)C)cc2)SC1=S | 28.4% (active)
56 | C[C@@H]1CN([C@H](C)CO)C(=O)c2cccc(NC(=O)NC3CCCCC3)c2O[C@@H]1CN(C)C(=O)Nc1ccc(C(F)(F)F)cc1 | 55.7% (active)
57 | Cc1ccc(S(=O)(=O)N2CCCCC2)cc1C(=O)OCC(=O)N1c2ccccc2NC(=O)C1(C)C | 23.6%
58 | N=C(N)c1ccc(N=Nc2c(O)ccc3c2[nH]c2ccccc23)cc1 | 33.4% (active)
59 | O=C(CCc1ccc(O)cc1)c1c(O)cc(O)cc1O | 22.2%
60 | CC(=O)Nc1ccc(NC(=O)C(C)OC(=O)C2(c3ccc(F)cc3)CCCC2)cc1 (centres undefined) | 23.3%
61 | CN(C(=O)CSc1nc(-c2ccc(C(C)(C)C)cc2)c(C#N)c(=O)[nH]1)C1CCCCC1 | 20.1%
62 | Cc1ccc(S(=O)(=O)Nc2ccccc2-c2ccccc2NS(=O)(=O)c2ccc(C)cc2)cc1 | 43.8% (active)
63 | Cc1ccc(NS(=O)(=O)c2cc([N+](=O)[O-])ccc2NNC(=S)Nc2cccc(Cl)c2)c(C)c1 | 30.2% (active)
64 | Nc1nc(-c2ccc(F)cc2)cs1 | 55.6% (active)
65 | COc1cc(C(c2c(C(=O)O)[nH]c3ccccc23)c2c(C(=O)O)[nH]c3ccccc23)ccc1OCc1ccccc1 | 37.9% (active)
66 | CCOc1cc(/C=C(/C#N)c2ccc(Cl)cc2)cc(Cl)c1OCC(=O)O | 42.5% (active)
67 | O=C(C[C@@H]1C/C=C\C[C@@H](Cc2ccc(F)cc2)C(=O)OC[C@H]2CCCN2C1=O)N[C@H](CO)Cc1ccccc1 | 32.1% (active)
68 | C/C(CC(C)(C)C1CCCCC1)=N\NC(N)=S | 30.1% (active)
69 | CCc1ccc(S(=O)(=O)NCCc2csc(-c3ccccc3)n2)s1 | 22.1%
70 | C[C@@H]1CN([C@H](C)CO)C(=O)c2cccc(NC(=O)Nc3ccc(F)cc3)c2O[C@H]1CN(C)C(=O)Nc1ccc(C(F)(F)F)cc1 | 39.6% (active)
71 | CC(Nc1ccc(Cl)cc1)c1cc(Cl)ccc1O (centres undefined) | 42.3% (active)
72 | O=C1NC(c2cccs2)C(C(=O)c2ccccc2)C(O)(C(F)(F)F)N1 (centres undefined) | 11.5%

Row | Compound | inhibition
73 | O=c1[nH]c(CCl)nc2cc(-c3ccc(Cl)cc3)sc12 | 61% (active)
74 | CC(CCc1ccccc1)NC(=O)COC(=O)C12CC3CC(CC(Br)(C3)C1)C2 (centres undefined) | 38.2% (active)
75 | O=c1[nH]c2c(s1)C(c1ccccc1)C1C3CCC(C3)C1S2 (centres undefined) | 36.8% (active)
76 | O=C1N(c2ccccc2)C(c2ccccc2)C12CCCCC2 (centres undefined) | 24%
77 | Clc1ccc(SCCCCn2ccnc2)cc1 | 62.5% (active)
78 | Cc1ccc(S(=O)(=O)NC(=O)Nc2nc(-c3ccc(F)c(F)c3)cs2)cc1 | 9.68%
79 | COc1ccc(NC(=O)Nc2cccc3c2O[C@H](CN(C)C(=O)Nc2ccc(C(F)(F)F)cc2)[C@@H](C)CN([C@H](C)CO)C3=O)cc1 | 56.9% (active)
80 | Cc1ccc2c(c1)C=CC(C)N2C(=O)c1ccccc1 (centres undefined) | 21.4%
81 | CC(Oc1ccc2c(-c3ccccc3)cc(=O)oc2c1)C(=O)NC(Cc1c[nH]c2ccccc12)C(=O)O (centres undefined) | 59% (active)
82 | O=C(N/N=C/c1cc([N+](=O)[O-])ccc1O)Nc1ccccc1 | 16.1%
83 | COc1ccc(NC(=O)O/N=C/c2ccc(Br)cc2)cc1 | 7.26%
84 | O=C(NNS(=O)(=O)c1cccc(Cl)c1)c1cc(-c2ccc(F)cc2)nc2ccccc12 | 48.9% (active)
85 | C[C@H](CO)N1C[C@H](C)[C@@H](CN(C)C(=O)Nc2ccc(C(F)(F)F)cc2)Oc2c(NC(=O)Nc3ccccc3)cccc2C1=O | 42.3% (active)
86 | O=C1C(=O)C(c2ccccc2)C(=O)C1c1ccccc1 (centres undefined) | 25.4% (active)
87 | O=c1[nH]c2cc(Cl)ccc2c(O)c1-c1cccc(Oc2ccccc2)c1 | 27.1% (active)
88 | O=[N+]([O-])c1cc(C2Nc3cccc4cccc(c34)N2)ccc1Cl | -0.07%
89 | O=C(COC(=O)C1(c2ccc(F)cc2)CCCC1)N1CCN(C(=O)c2ccco2)CC1 | 20.3%
90 | O=C(Nc1sc(-c2ccccc2)cc1C(=O)O)c1ccccc1 | 28.8% (active)
91 | O=C(Cc1ccc(Br)cc1)Nc1ncc([N+](=O)[O-])s1 | 28.4% (active)
92 | CNc1nc(NCCOC23CC4CC(CC(C4)C2)C3)nc(OCC(F)(F)F)n1 | 22.2%
93 | Cc1cc(NC(=S)N(Cc2ccc(Br)cc2)Cc2ccc(C(=O)O)cc2)ccc1Cl | 1.23%
94 | O=C(Nc1ccc(N2CCOCC2)cc1)C1(c2ccc(Cl)cc2)CCC1 | 78.4% (active)

— PubChem BioAssay AID493034 (The Scripps Research Institute Molecular Screening Center, 2011)
